{"source": "PubChem BioAssay (NCI)", "note": "Where “and” joins values, the source holds several entries; their conditions need not be identical. Identical values can stand only once. About 83,000 compounds went through this panel and 20% of them were active in at least one assay; those are over-represented in the sample as a whole.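 Testing used 96-well plates and a 48-hour single-concentration exposure. Example: -40 means 40% of the starting cells died.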 Calls of active or inactive are those of the source. Rule for the calls: active = growth percent below 10; inactive = the rest."}
{"tested_on": "HL-60(TB) leukemia", "assay": "NCI-60 one-dose screen, 48 h (100 = growth as untreated, 0 = no growth, -100 = all killed)", "details": "10 µM unless noted"}
{"molecule": "CCOC(=O)/C=C1\\S/C(=N\\Nc2cc(=O)[nH]c3ccc(Cl)cc23)N(c2ccccc2)C1=O", "growth": "0.175% (active)"}
{"molecule": "O=C(CCCCC1CCSS1)Nc1ncnc2n[nH]c(-c3ccc(Oc4ccccc4)cc3)c12", "note": "(centres undefined)", "growth": "78.8% (inactive)"}
{"molecule": "COc1cc(CNCCN2C(=O)c3ccc4c5c(ccc(c35)C2=O)C(=O)N(CCNCc2cc(OC)c(OC)c(OC)c2)C4=O)cc(OC)c1OC", "growth": "-48.7% (active)"}
{"molecule": "CN(CC(=O)Nc1nc2ccccc2[nH]1)S(=O)(=O)c1ccc(Cl)cc1", "growth": "90% (inactive)"}
{"molecule": "OC(COc1ccccc1Cl)COc1ccccc1Cl", "growth": "94.3% (inactive)"}
{"molecule": "N#CCCN=Nc1c(O)[nH]c2ccc(F)cc12", "growth": "110% (inactive)"}
{"molecule": "O=S(=O)(Nc1ccc(F)c(Cl)c1)c1ccc(-c2cnc(C3CC3)o2)cc1", "growth": "8.62% (active)"}
{"molecule": "COC1C(OC(N)=O)C(O)C(Oc2ccc3c(O)c(NC(=O)c4ccc(O)c(CC=C(C)C)c4)c(=O)oc3c2C)OC1(C)C", "note": "(centres undefined)", "growth": "74% (inactive) and 106% (inactive)"}
{"molecule": "CCOC(=O)c1cn2c3c(cc(F)cc3c1=O)C(CC)c1ccccc1C2", "note": "(centres undefined)", "growth": "94.9% (inactive)"}
{"molecule": "C[C@H](C(=O)N[C@@H](Cc1ccc(-c2ccccc2)cc1)C(=O)NC1CC(C)(C)N(C)C(C)(C)C1)c1ccc(-c2ccccc2)c(F)c1", "growth": "-61.2% (active)"}
{"molecule": "Cn1cc(-c2csc(-c3cn(CCCN4CCCCC4)c4ccc(Br)cc34)n2)c2cccnc21", "growth": "0.828% (active)"}
{"molecule": "NNC(=O)c1nc(N)n(-c2ccc(S(N)(=O)=O)cc2)n1", "growth": "99.5% (inactive)"}
{"molecule": "NNc1ccc2ccccc2c1", "growth": "98.4% (inactive) and 108% (inactive)"}
{"molecule": "CCCCCCCC12Cc3ccccc3C1=Nc1c(c3ccccc3n1C)C2=O", "note": "(centres undefined)", "growth": "91.4% (inactive)"}
{"molecule": "COc1cc(OC)c2c(c1)c1nc3cc(C)c(C)cc3nc1n2CCN(C)C", "growth": "103% (inactive)"}
{"molecule": "Cc1ccsc1-c1ccc2c(c1)COC2(CCCN(C)C)c1ccc(F)cc1", "note": "(centres undefined)", "growth": "23% (inactive)"}
{"molecule": "CCOc1c(C#N)c2c(N)ncnc2n1C1OC(CO)C(O)C1O", "note": "(centres undefined)", "growth": "2.98% (active)"}
{"molecule": "COC(=O)CCC1=C(C)C2=NC1=CC1=NC(=CC3=NC(=Cc4[nH]c(/c(=C(/C)O)c4C)=C2)C(C(C)=O)=C3C)C(C)=C1CCC(=O)OC", "growth": "78.2% (inactive)"}
{"molecule": "COc1cc(/C=N/NC(=O)Cn2c(-c3ccc(C)o3)nc3ccccc32)ccc1OCc1ccccc1", "growth": "87.4% (inactive)"}
{"molecule": "O=C(Cn1c2c(c3ccccc31)CCCC2)Nc1ccc(-c2nc3ccccc3s2)cc1", "growth": "99.1% (inactive)"}
{"molecule": "COc1nc(N(C)O)nc(N(C)O)n1", "growth": "50.4% (inactive)"}
{"molecule": "COc1ccc(-c2nc(Nc3ccc(F)cc3)nc(Nc3ccc4c(c3)nc(C)n4Cc3ccccc3)n2)cc1", "growth": "-11.4% (active)"}
{"molecule": "O=[N+]([O-])c1ccc(S(=O)Cc2ccccc2)c([N+](=O)[O-])c1", "note": "(centres undefined)", "growth": "56.4% (inactive) and -7.5% (active)"}
{"molecule": "O=C(Cn1c(=O)sc2ccccc21)NNS(=O)(=O)c1ccccc1[N+](=O)[O-]", "growth": "94.9% (inactive)"}
{"molecule": "Nc1[nH]n2cc(-c3ccccc3)nc2c1N=Nc1ccc(S(N)(=O)=O)cc1", "growth": "27.9% (inactive)"}
{"molecule": "CCN1C[C@@H](C)n2c(c(O)c3c(=O)n(Cc4ccc(F)c(Cl)c4)nc(C(=O)NC)c32)C1=O", "growth": "36.7% (inactive)"}
{"molecule": "C#CC(=O)Nc1cccc2c1cc(C)n2-c1nc2c(c(NCc3ccccc3)n1)CCCC2", "growth": "-40.1% (active)"}
{"molecule": "Cc1cc(C)c(N)c(Br)c1", "growth": "97.9% (inactive) and 69% (inactive)"}
{"molecule": "NC(=O)CN1C(=O)c2ccccc2C1=O", "growth": "96.6% (inactive)"}
{"molecule": "COc1cc(-c2nc3cc(Cl)c(Cl)cc3[nH]2)ccc1OCC(=O)NN", "growth": "82% (inactive)"}
{"molecule": "CCCCNC(=O)Oc1ccc(/C(=C(\\C)c2ccc(OC)cc2)c2ccc(OCCN3CCCCC3)cc2)cc1", "growth": "34.6% (inactive)"}
{"molecule": "COc1ccc(NC(=O)C(=O)c2c[nH]c3ccc(F)cc23)cc1", "growth": "79% (inactive)"}
{"molecule": "Cc1cc(-c2ccc(NS(=O)(=O)c3ccccc3)c(C)c2)ccc1NS(=O)(=O)c1ccccc1", "growth": "74.5% (inactive) and 97.3% (inactive)"}
{"molecule": "Cc1c2c(cn1Cc1ccccc1)CCc1cn[nH]c1-2", "growth": "90.6% (inactive)"}
{"molecule": "C=C(C)[C@@H]1CC[C@]2(CO)CC[C@]3(C)[C@H](CC[C@@H]4[C@@]5(C)CC[C@H](NCO)C(C)(C)[C@@H]5CC[C@]43C)[C@@H]12", "growth": "-52% (active)"}
{"molecule": "C[C@H]1[C@H]2[C@H]3CC[C@@H]4[C@@]5(C)C/C(=C/c6cccnc6)C(=O)C(C)(C)[C@@H]5CC[C@@]4(C)[C@]3(C)CC[C@]23CO[C@]1(C)[C@@H](C(=O)/C=C\\c1cccnc1)C3", "growth": "14.5% (inactive)"}
{"molecule": "COC(=O)CCCCCCN=Cc1c(O)c(O)c(C(C)C)c2cc(C)c(-c3c(C)cc4c(C(C)C)c(O)c(O)c(C=NCCCCCCC(=O)OC)c4c3O)c(O)c12", "growth": "16.6% (inactive)"}
{"molecule": "CN1CCN(CC(=O)N(C)c2ccc(N=C(c3ccccc3)c3c(O)[nH]c4ccc(C#N)cc34)cc2)CC1", "growth": "14.9% (inactive)"}
{"molecule": "CCCCN1CCN(c2ccc3nc(-c4ccc5nc(-c6cc(OC)c(OC)c(OC)c6)[nH]c5c4)[nH]c3c2)CC1", "growth": "85.7% (inactive)"}
